From PubChem BioAssay (NCATS)
Inconclusive results are not listed. Unless noted, calls follow the shape of the dose curve; as a rule, active = well fitted curve in either direction with a large enough effect (not every such curve was filed as active); inconclusive = small, poorly fitted or top-dose-only effect, or another doubt; inactive = flat fitted curve, though single readings scatter.

How the values were obtained:
[1] = AP1 Signaling Pathway (AID 357); conditions: ME-180 AP-1-bla reporter, EGF-induced, beta-lactamase ratio, 5 h; at 17.2 µM (top of the series) unless noted;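 also: ME-180 reporter cells stimulated with EGF at its EC50 level; % is scaled to controls: 0 for no effect and ±100 for the full control effect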
Procedure, shortened: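 Read-out was the 460nm/530nm emission ratio (excitation 405nm) after CCF4 loading for 2.5 hours at room temperature. Cells carried an AP-1-driven beta-lactamase reporter, were stimulated with EC50 EGF plus compound for 5 hours, and AC50 values came from titrations.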

[2] = NFAT Signaling Pathway (AID 444); conditions: Jurkat NFAT-bla M1, carbachol, beta-lactamase ratio, 5 h; at 17.2 µM (top of the series) unless noted;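 also: carbachol stimulus at about its EC50 of 1 µM final; % is scaled to controls: 0 for no effect and ±100 for the full control effect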
Procedure, shortened: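 Jurkat cells with NFAT-driven β-lactamase reporter and co-expressed M1 receptor, stimulated with carbachol (final 1 uM, ~EC50), compound titration, 5 h at 37 °C. CCF4 loaded 1 h at RT; 460/530 nm ratio gave %activity and AC50.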

[3] = Stat Signaling Pathway (AID 446); conditions: ME-180 (cervical carcinoma) SIE beta-lactamase reporter, IL-6 stimulated, 5 h; at 17.2 µM (top of the series) unless noted;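 also: ME-180 cervical cancer cells given 40 pM IL-6 alongside compound; SIE-controlled beta-lactamase reporter measured as 460/530 nm FRET emission ratio; % is scaled to controls: 0 for no effect and ±100 for the full control effect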
Procedure, shortened: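 Overnight-plated ME-180 cells bearing a STAT Inducible Element beta-lactamase reporter; 5 h co-exposure to compound and 40 pM IL-6; values normalized to 300 pM IL-6 and 125 nM JAK inhibitor controls.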

[4] = biological target: Glucocorticoid receptor (Homo sapiens) (UniProt P04150); assay: GR-GFP Redistribution (AID 450;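 active = compounds whose dose series gives a full or clear partial fitted curve of increased nuclear translocation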; also: potency is read from the fitted curve at half-maximal effect)
Sequence of Glucocorticoid receptor (Homo sapiens) (P04150 whole entry, looked up): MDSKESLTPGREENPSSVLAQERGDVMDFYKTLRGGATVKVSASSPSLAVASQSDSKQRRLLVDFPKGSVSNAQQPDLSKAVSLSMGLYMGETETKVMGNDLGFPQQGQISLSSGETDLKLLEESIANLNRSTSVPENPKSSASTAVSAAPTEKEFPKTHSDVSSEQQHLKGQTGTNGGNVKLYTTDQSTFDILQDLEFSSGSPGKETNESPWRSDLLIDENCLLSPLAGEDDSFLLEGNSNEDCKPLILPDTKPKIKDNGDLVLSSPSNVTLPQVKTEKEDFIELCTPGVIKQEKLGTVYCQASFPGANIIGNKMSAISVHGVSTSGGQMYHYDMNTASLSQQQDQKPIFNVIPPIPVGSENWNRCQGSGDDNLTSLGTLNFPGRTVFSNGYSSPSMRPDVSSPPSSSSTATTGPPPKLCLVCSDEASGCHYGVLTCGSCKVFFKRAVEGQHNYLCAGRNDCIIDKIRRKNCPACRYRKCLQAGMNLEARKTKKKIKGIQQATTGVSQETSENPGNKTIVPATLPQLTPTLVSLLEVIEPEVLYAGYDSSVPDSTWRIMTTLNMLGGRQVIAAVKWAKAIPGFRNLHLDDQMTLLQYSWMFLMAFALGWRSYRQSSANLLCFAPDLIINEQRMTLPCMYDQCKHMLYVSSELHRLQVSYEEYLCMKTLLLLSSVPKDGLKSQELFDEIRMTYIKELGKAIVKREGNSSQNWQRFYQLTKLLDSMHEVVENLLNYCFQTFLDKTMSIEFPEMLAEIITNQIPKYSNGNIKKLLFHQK

Cc1cc(C)c(C#N)c(SCC(=O)NC2CC2)n1
inactive: activity change, negative = inhibition [1] 5.34% | activity change, negative = inhibition [2] -3.32% | activity, negative = inhibition [3] 8.05% | Potency [4] > 20.6 µM

CCOc1ccc(C2=Nn3c(nnc3-c3cccnc3)SC2)cc1
inactive: activity change, negative = inhibition [1] 3.18% | activity change, negative = inhibition [2] -2.85% | activity, negative = inhibition [3] -4.46% | Potency [4] > 20.6 µM

COC(=O)c1cc2c(=O)n3cccc(C)c3nc2n(Cc2cccnc2)c1=N
inactive: activity change, negative = inhibition [1] 7.65% | activity change, negative = inhibition [2] -10.7% | activity, negative = inhibition [3] 15.4% | Potency [4] > 20.6 µM

Cc1cc(C(F)(F)F)nn1CC(=O)NCC1CCCO1 (centres undefined)
inactive: activity change, negative = inhibition [1] 3.74% | activity change, negative = inhibition [2] -11% | activity, negative = inhibition [3] 3.03% | Potency [4] > 20.6 µM

COC(=O)C(NC(=O)c1ccco1)(Nc1nc(C)cs1)C(F)(F)F (centres undefined)
inactive: activity change, negative = inhibition [1] -3.01% | activity change, negative = inhibition [2] 4.32% | activity, negative = inhibition [3] -2.51% | Potency [4] > 20.6 µM

Cc1ccc(NC(=O)Cn2nc(C)c3ccccc3c2=O)cc1
inactive: activity change, negative = inhibition [1] 14.3% | activity change, negative = inhibition [2] 10.1% | activity, negative = inhibition [3] 6.34% | Potency [4] > 20.6 µM

Cc1ccc(N2CN=c3s/c(=C\c4cccnc4)c(=O)n3C2)cc1
inactive: activity change, negative = inhibition [1] -7.29% | activity change, negative = inhibition [2] -22.3% | activity, negative = inhibition [3] -5.47% | Potency [4] > 20.6 µM

Cn1c(=O)c2c3c(sc2n2c(SCC(=O)c4ccccc4)nnc12)COC(C)(C)C3
inactive: activity change, negative = inhibition [1] 5.44% | activity change, negative = inhibition [2] -28.1% | activity, negative = inhibition [3] 4.51% | Potency [4] > 20.6 µM

CCSc1nc(O)c(C2OC(=O)c3c2ccc(OC)c3OC)c(=O)n1-c1ccccc1 (centres undefined)
inactive: activity change, negative = inhibition [1] -10.9% | activity change, negative = inhibition [2] 4% | activity, negative = inhibition [3] -4.52% | Potency [4] > 20.6 µM

CC1(C)Cc2c(c(N3CCOCC3)nc3snc(N)c23)CO1
inactive: activity change, negative = inhibition [1] -12.8% | activity change, negative = inhibition [2] -24.1% | activity, negative = inhibition [3] -10.9% | Potency [4] > 20.6 µM

CCOCCn1c(SC)nc2c1c(=O)[nH]c(=O)n2C
inactive: activity change, negative = inhibition [1] 11% | activity change, negative = inhibition [2] -1.92% | activity, negative = inhibition [3] -1.1% | Potency [4] > 20.6 µM

CCOc1ccc(C2C(C(=O)c3ccc(C)o3)=C(O)C(=O)N2CCCN(CC)CC)cc1 (centres undefined)
inactive: activity change, negative = inhibition [1] -5.84% | activity change, negative = inhibition [2] 12.8% | activity, negative = inhibition [3] 6.24% | Potency [4] > 20.6 µM

Cc1nc(NCCO)c(C#N)c2c1COC(C)(C)C2
inactive: activity change, negative = inhibition [1] -5.08% | activity change, negative = inhibition [2] 2.21% | activity, negative = inhibition [3] 4.18% | Potency [4] > 20.6 µM

CCOC(=O)CC(=O)CSc1nc2c(cc1C#N)CCCCC2
inactive: activity change, negative = inhibition [1] 2.56% | activity change, negative = inhibition [2] 1.41% | activity, negative = inhibition [3] -7.32% | Potency [4] > 20.6 µM

c1cc(-c2nnc3sc(C4CCCCC4)nn23)ccn1
inactive: activity change, negative = inhibition [1] -28.7% | activity change, negative = inhibition [2] -22.5% | activity, negative = inhibition [3] -15.8% | Potency [4] > 20.6 µM

N#Cc1nc(-c2ccc(F)cc2)oc1N1CCCC1
inactive: activity change, negative = inhibition [1] 0.0908% | activity change, negative = inhibition [2] -1.86% | activity, negative = inhibition [3] -3.18% | Potency [4] > 20.6 µM

Cc1cc(SCCC(=O)O)nc2ccccc12
inactive: activity change, negative = inhibition [1] 0.423% | activity change, negative = inhibition [2] -5.26% | activity, negative = inhibition [3] 6.44% | Potency [4] > 20.6 µM

O=C1CC(c2ccccc2)n2nc(N3C(=O)c4ccccc4C3=O)nc2N1 (centres undefined)
inactive: activity change, negative = inhibition [1] 0.103% | activity change, negative = inhibition [2] -10.6% | activity, negative = inhibition [3] -7.82% | Potency [4] > 20.6 µM

CN(C)c1ccc(C=NCC2(O)CCOC(C)(C)C2)cc1 (centres undefined)
inactive: activity change, negative = inhibition [1] -0.248% | activity change, negative = inhibition [2] -9.77% | activity, negative = inhibition [3] 8.53% | Potency [4] > 20.6 µM

Cc1cc(NC(CC(C)C)C(=O)O)nc(Cc2ccccc2)n1 (centres undefined)
inactive: activity change, negative = inhibition [1] 0.713% | activity change, negative = inhibition [2] 7.49% | activity, negative = inhibition [3] 5.49% | Potency [4] > 20.6 µM

OCCCc1nc2ccccc2n1CCc1ccccc1
inactive: activity change, negative = inhibition [1] 6.55% | activity change, negative = inhibition [2] -7.48% | activity, negative = inhibition [3] -0.378% | Potency [4] > 20.6 µM

CC(=O)/C(C#N)=C1\NC(=O)C(Cc2ccccc2Cl)S1 (centres undefined)
inactive: activity change, negative = inhibition [1] 8.76% | activity change, negative = inhibition [2] -3.03% | activity, negative = inhibition [3] -6.04% | Potency [4] > 20.6 µM

CC1(C)NC(=O)N(CC(O)COc2ccccc2C(=O)Nc2ccccc2)C1=O (centres undefined)
inactive: activity change, negative = inhibition [1] -6.46% | activity change, negative = inhibition [2] 9.58% | activity, negative = inhibition [3] 3.3% | Potency [4] > 20.6 µM

COc1ccc(/C(O)=C2/C(=O)C(=O)N(CCN3CCOCC3)C2c2cccnc2)cc1OC (centres undefined)
inactive: activity change, negative = inhibition [1] -2.7% | activity change, negative = inhibition [2] 7.11% | activity, negative = inhibition [3] 6.33% | Potency [4] > 20.6 µM

COc1ccc2c(c1)nc(N)n2Cc1ccccc1
inactive: activity change, negative = inhibition [1] -1.6% | activity change, negative = inhibition [2] -9.42% | activity, negative = inhibition [3] -3.55% | Potency [4] > 20.6 µM

CCc1ccc(NC(=O)CSC2=C(C#N)C(c3ccco3)C3=C(CCCC3=O)N2)cc1 (centres undefined)
inactive: activity change, negative = inhibition [1] -12.8% | activity change, negative = inhibition [2] -17.6% | activity, negative = inhibition [3] -16.5% | Potency [4] > 20.6 µM
